# Rv3671c protease = inhibitors of M. tuberculosis serine protease Rv3671c. P9WHR9. inhibition, % at 5.96 µM. 320,000 tested, 0.048% active. AID 2606; in the data active = inhibition above about 38%;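 note: extracellular domain of Rv3671c used as enzyme; 0% = enzyme with DMSO and 100% = no enzyme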
# Target sequence (P9WHR9 whole entry, looked up, the tested form may be a part): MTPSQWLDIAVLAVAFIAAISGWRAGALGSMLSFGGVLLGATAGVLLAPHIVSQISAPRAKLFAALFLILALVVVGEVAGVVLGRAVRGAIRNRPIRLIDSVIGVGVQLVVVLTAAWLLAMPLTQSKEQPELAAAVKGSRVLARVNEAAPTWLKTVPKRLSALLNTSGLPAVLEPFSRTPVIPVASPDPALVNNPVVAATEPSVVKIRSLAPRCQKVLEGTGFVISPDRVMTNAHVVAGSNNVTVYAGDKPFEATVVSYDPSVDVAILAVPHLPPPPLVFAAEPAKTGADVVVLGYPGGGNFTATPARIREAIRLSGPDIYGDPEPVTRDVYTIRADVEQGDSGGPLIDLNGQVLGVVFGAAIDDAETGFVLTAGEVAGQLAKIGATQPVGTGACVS
# FadD28 FP inh = M. tuberculosis FadD28 bisubstrate binding inhibition. inhibition, % at 12.5 µM. FadD28 bisubstrate probe binding, fluorescence polarization. 360,000 tested, 0.22% active; in the data active = inhibition above about 8.5%, passing the limit was not always enough; inconclusive = no clear call, values can overlap the other calls
# Vc quorum ag-1 = quorum light induction in luxS cqsA deficient V. cholerae; activation, % at 18.7 µM; V. cholerae BH1578 lux reporter, luminescence, 6 h; 350,000 tested, 0.16% active; in the data active = activation mostly above about 9.7%, no sharp cut-off; inconclusive = no clear call, values can overlap the other calls; inactive = mostly below about 3.7%
# Mtb bLac sens = beta-lactam sensitization of Mtb H37Rv | M. tuberculosis H37Rv growth with meropenem, percent inhibition | inhibition, % at 25 µM | 330,000 tested, 0.27% active;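 note: growth measured after seven days incubation then overnight dye step; 0% = bacteria only wells and 100% = bacteria with antibiotic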
# PrP UTR inh = inhibition of PrP 5' UTR reporter expression; 340,000 tested, 0.35% active; inhibition, % (concentration not given with the values); cell-based PrP 5' UTR mRNA reporter, plate reader; in the data active = inhibition above about 52%; note: 0 = median of the neutral control wells
# UGM FP inh = Mtb UDP-galactopyranose mutase inhibition. P9WIQ1. purified UGM, fluorescence polarization probe displacement. inhibition, % at 10 µM. 320,000 tested, 0.06% active; in the data active = inhibition above about 10%, passing the limit was not always enough; inconclusive = no clear call, values can overlap the other calls
# Vc quorum ag-2 = inducers of V. cholerae quorum light production without autoinducers. 620 tested, under 10 active. shares compounds with Vc quorum ag-1. activation, % at 50 µM. V. cholerae BH1578 lux reporter, luminescence, 6 h. AID 602243
# HeLa 24h tox = cytotoxicity in HeLa cells at 24 hours | shares compounds with Vc quorum ag-1 | HeLa viability, CellTiter-Glo ATP luminescence | activity change, negative = cytotoxicity, % at 35 µM | 25 tested, under 10 active | AID 624140;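 active = signal drop with fitted half-maximal concentration at or below twice the highest valid dose; inconclusive = flat curve with 30 to 70% loss, or poor fit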
# * marks the source's active call; other numbers are inactive results; i = inactive; ? = inconclusive; nt = no result given; + = active, no number. Sampled rows, rich in hits. Any-hit rate of the full collection: about 0.76%. Unless noted, the rule behind the calls is not given here.
SMILES,Rv3671c protease,FadD28 FP inh,Vc quorum ag-1,Mtb bLac sens,PrP UTR inh,UGM FP inh,Vc quorum ag-2,others
CC(C)N(Cc1nc(-c2ccc(Cl)cc2)no1)C(=O)C12CC3CC(CC(C3)C1)C2,1.2,-2.6,3.6,-2.5,-42.9,-2.8,nt,
Cc1ccc(-n2cnnn2)c2cccnc12,-1.8,-2.4,-1.7,8.5,-11.9,1.2,nt,
Cc1ccccc1CCNC(=O)C1CC(O)CN1C(=O)Nc1ccccc1 (stereo not drawn),3.8,-2.5,-0.4,-6.7,-21.3,-0.8,nt,
Cc1cc2oc(=O)cc(CN3CCC(C)CC3)c2cc1Cl,-21.6,-5.1,26.2*,28.9,-28.9,2.0,4.0,
O=C(Nc1ccc2c(c1)nc1n2CCN(Cc2ccccc2)C1)c1cccs1,-6.4,-10.0,i,?,-14.2,0.4,nt,
Cc1csc(SCC(=O)Nc2cc(C(N)=O)cc(C(N)=O)c2)n1,2.0,-0.8,-0.8,-2.2,-9.2,-0.7,nt,
CCn1nnnc1NCc1cccc(OC)c1,nt,nt,nt,nt,nt,nt,nt,HeLa 24h tox=-14.3
CC(=O)NC(c1ccccc1)c1nc(-c2ccccc2)cs1 (stereo not drawn),nt,-2.2,i,nt,nt,nt,nt,
Fc1cccc(/C=N/Nc2nc3ccccc3[nH]2)c1,9.5,nt,nt,33.3,nt,-1.4,nt,
Nc1nnc(SCC(=O)Nc2ccc3c(c2)OCCO3)s1,-1.7,-1.6,12.5,2.4,-10.2,0.1,0.1,
CCOCCCNC(=O)C(NC(=O)CNC(=O)c1ccccc1)c1ccccc1 (stereo not drawn),6.9,1.6,27.8*,1.1,-3.4,-3.1,0.2,
CCc1cc(C(=O)c2ccccc2OC)c(N)s1,-6.7,-1.7,12.5,-0.5,-18.2,4.5,15.4,
Cc1c(NC(=S)N/C(=N/S(=O)(=O)c2ccc(Cl)cc2)c2ccccc2)c(=O)n(-c2ccccc2)n1C,1.7,-0.7,-0.4,-1.5,-19.2,-2.0,nt,
CSc1nc(C)cc(OCC(=O)N2CCOCC2)n1,-0.8,-1.1,32.1*,3.6,-18.8,-0.6,0.3,
O=C(CSc1nnnn1C1CC1)Nc1ccc(S(=O)(=O)N2CCOCC2)cc1,3.5,-3.2,i,-2.1,nt,0.6,nt,
COc1ccc(C(=O)Nc2cccc([N+](=O)[O-])c2)cc1Br,8.2,-5.9,1.3,9.3,-32.5,1.4,nt,
COc1cccc(CNC(=O)COC(=O)CN(C)S(=O)(=O)c2ccc(NC(C)=O)cc2)c1,3.9,-1.5,12.5,-9.0,-18.1,-0.3,0.0,
CC(C)CN1CCNC(=O)C1CC(=O)NCCCN1CCCc2ccccc21 (stereo not drawn),-1.8,-1.2,5.8,-9.1,-6.7,2.6,nt,
CC(=O)Nc1ccc(S(=O)(=O)N2CCC(NC(=O)c3ccco3)CC2)cc1,1.2,-2.6,i,-3.9,-15.3,1.5,nt,
COc1ccc(C(=O)NC2CCSC2=O)cc1 (stereo not drawn),-2.0,1.2,14.3,2.2,-1.5,1.3,-0.1,
CCC(C)NC(=O)Cc1ccc(-c2ccccc2)cc1 (stereo not drawn),-16.0,-1.5,+,1.9,-13.5,0.1,i,HeLa 24h tox=-6.4
Cc1ccccc1C(=O)Nc1ccc(-c2nc3ccc(C(=O)c4ccccc4)cc3[nH]2)cc1,-293.8,-3.0,12.5,99.2,-17.5,1.5,0.0,
Cc1c(N2C(=O)c3ccc(F)cc3C2=O)c(=O)n(-c2ccccc2)n1C,0.7,-1.4,-1.6,-7.4,-17.5,-0.7,nt,
O=C(c1cc2cc(Cl)ccc2oc1=O)N1CCOCC1,-3.7,-2.0,7.6,-8.9,-18.9,0.3,4.1,
Cc1nnc(SCc2cccc3ccccc23)n(N)c1=O,-1.2,-1.0,-1.5,99.5,-18.6,0.9,nt,
SMILES,Rv3671c protease,FadD28 FP inh,Vc quorum ag-1,Mtb bLac sens,PrP UTR inh,UGM FP inh,Vc quorum ag-2,others
CC1Oc2ccccc2OC1(O)c1ccc2ccccc2n1 (stereo not drawn),-4.4,-0.5,i,-6.8,-33.0,-2.9,nt,
O=C(Nc1c(F)c(F)c(F)c(F)c1F)C1CCCCC1,0.1,-3.4,25.2,1.1,-24.3,-1.6,1.6,
C=CCn1c(C)cc(C(=O)COC(=O)c2ccc(N)c([N+](=O)[O-])c2)c1C,-5.9,-3.5,i,6.8,-110.2,1.8,nt,
O=C(Cc1ccc2c(c1)CCCC2)Nc1ccccc1Br,-12.6,-3.3,427.2*,4.2,-31.2,-1.0,27.5,
COC(=O)c1nnn(-c2nonc2N)c1CSc1nc2ccccc2s1,6.8,-5.8,25.0*,2.6,-32.6,-1.1,0.1,
CN(Cc1nc2ccccc2n1C)C(=O)c1ccco1,3.2,-3.4,12.5,-3.3,-18.8,1.1,0.1,
CC(NC(=O)c1ccc2c(c1)OCCO2)C(=O)O (stereo not drawn),-3.3,-1.4,i,2.3,-25.9,-6.0,nt,
O=c1c2cc(N3CCOCC3)ccc2[nH]c(=S)n1CC1CCCO1 (stereo not drawn),3.4,-3.0,12.5,2.9,-23.0,-3.3,-0.1,
O=C1OC(c2ccc3c(c2)OCO3)N(C(=O)c2ccc(Cl)c(Cl)c2)c2ccccc21 (stereo not drawn),-15.3,-1.4,0.6,1.0,-29.8,-0.7,nt,
CC(OC(=O)c1ccc(-n2cnnn2)cc1)C(=O)N(C)c1ccccc1 (stereo not drawn),nt,-1.3,14.3,nt,-11.7,nt,1.2,
CCc1nc(NCCCN2CCOCC2)c2oc3ccccc3c2n1,-3.6,1.4,12.5,-11.3,4.9,-1.6,0.1,
CC(C)n1ncc(N2CCOCC2)c(Cl)c1=O,-3.7,-9.0,-1.4,3.2,-11.1,-0.8,nt,
